# From PubChem BioAssay
# aSyn 5UTR act – Activators via SNCA 5'UTR binding, MLPCN | hit rate 7.1% among 300,000 | alpha-synuclein 5'UTR reporter, activators screen | activity score, % (tested at 7.5 µM), hits read low; in the data active = activity score below about -60%
# Active calls of the source: *. A selection follows.
SMILES,aSyn 5UTR act
COc1nc(-c2ccccc2)ccc1-c1noc(-c2ccccc2)n1,-93.7*
O=C(CSc1nnc(-c2cccs2)o1)N1CCCCC1,-99.1*
Cc1ccc(CSc2nnc(SCC(=O)N/N=C/c3ccc(C(=O)O)cc3)s2)cc1,69.5
COc1ccc(-n2c(SCC(=O)Nc3ccc(Br)cc3)nc(O)cc2=O)cc1,-118.9*
O=[N+]([O-])c1cccc(-c2noc(-c3cccs3)n2)c1,-147.1*
COc1ccc(/C=N/Nc2cc(N(C)C)nc(N(C)C)n2)cc1,-65.2*
N/C(=N\OC(=O)/C=C/c1ccccc1)c1ccncc1,-133.0*
O=C(OCc1cccc(F)c1)c1ccc2c(c1)-c1ccccc1C2=O,-68.4*
CCSc1nnc(NC(=O)c2ccccc2C)s1,-117.2*
CC(C(=O)N(C)C1CCS(=O)(=O)C1)N1C(=O)/C(=C/c2cccs2)SC1=S (stereo not given),-83.3*
Cc1nc2sc(-c3ccccc3)nn2c(=O)c1Br,-77.9*
COc1ccc(C(=O)/C=C/C(=O)N(CC(=O)NCCC(C)C)Cc2cccs2)c(O)c1,61.3
COc1ccc(C(=O)Nc2cccc(N(C)S(C)(=O)=O)c2)cc1OC,-168.1*
Cc1ccc(NC(=O)Nc2cccc(F)c2)nc1,-176.4*
Oc1c(C=Nc2ccc(Cl)cn2)sc2ccccc12,-180.0*
CCn1c(=N)n(CC(=O)c2ccc(Cl)c(Cl)c2)c2ccccc21,-186.4*
Cn1cnnc1SCc1ccc(-c2ccc(Br)cc2)o1,-72.4*
CC(C)/C=N/Nc1nc(-c2ccc(Br)cc2)cs1,-141.3*
Cc1cccnc1NC(=S)NC(=O)/C=C/c1ccco1,-88.7*
Cc1ccc(NC(=O)c2ccc(NCCCN3CCC(C)CC3)c([N+](=O)[O-])c2)c(C)c1,-63.2*
S=c1[nH]nc(-c2ccncc2)n1/N=C/C(Cl)=C\c1ccccc1,-220.7*
CCCCCCCCCCn1c2c(c(=N)c3c1CCC3)CCC2,71.2
CC(C)(C)C1CCc2c(C(=O)N/N=C/c3cccs3)csc2C1 (stereo not given),-97.2*
COc1cccc(C(=O)Nc2ccc(NC(C)=O)cn2)c1,-129.2*
O=C(NCCCn1ccnc1)c1cc(-c2cccc(O)c2)on1,-64.6*
SMILES,aSyn 5UTR act
CCc1cc(C(=O)NNC(=S)Nc2ccccc2C)cs1,-147.4*
CCc1ccc(C(=O)NC(=S)Nc2ccc3c(c2)OCCO3)cc1,-128.2*
CN(C)c1nc(-c2ccc([N+](=O)[O-])cc2)cs1,-123.2*
Cc1ccc(/C=C/c2nnc(-c3ccccc3)o2)cc1,-108.8*
CCC(=O)Nc1cccc(NC(=S)NC(=O)c2ccccc2Cl)c1,-81.9*
C=CCSc1nnc(-c2sc(-c3ccccc3)nc2C)n1C,-63.8*
O=C(Nc1cc(Cl)cc(Cl)c1)c1cnn2cccnc12,-96.7*
CC(=O)OCCc1c2ccccc2c(CCCN(C)C)c2ccccc12,103.3
CCOC(=O)C(CC(=O)c1ccccc1)CC(=O)c1ccccc1,-105.5*
CC(C)[C@@H](CO)NC(=O)c1ccc2c3n(nc2c1)-c1ccc(Cl)cc1CO3,-179.6*
CN(C(=O)Nc1cnc2ccccc2c1)c1ccccc1,-88.7*
O=C(O)c1ccc(-c2noc(-c3cccc(F)c3)n2)cc1,-96.0*
CCOc1cc(C2NN=C(c3ccccc3)S2)ccc1OCc1ccc(F)cc1 (stereo not given),-128.8*
CC(C)(C)c1ccc(OCc2ccc(C(=O)NCc3cccnc3)o2)cc1,-133.1*
COc1ccc(-c2cnnc(N/N=C/c3ccc(O)c(OC)c3)n2)cc1,-95.1*
CCOC(=O)CNC(=O)c1sc(NC(=O)c2cccc(F)c2)nc1C,-98.4*
O=C(Oc1ccc(OC(=O)C2CCC2)cc1)C1CCC1,-65.1*
O=C(Nc1sc2c(c1C(=O)O)CCCCC2)c1ccco1,-95.7*
CCOC(=O)c1cc(-c2ccccc2)sc1NC(=O)COC(=O)c1cccc(S(N)(=O)=O)c1,71.6
Cc1ccc2nc(-c3ccc(SCC(=O)Nc4ccc5c(c4)OCCO5)nc3)[nH]c2c1,-327.5*
O=C(NNc1c2ccccc2nc2ccccc12)c1ccc(O)cc1O,-78.6*
CCNC(=S)Nc1cc(-c2ccc(Cl)cc2)[nH]n1,-86.5*
O=C(Cc1cccs1)N/N=C/C(Cl)=C/c1ccccc1,-192.5*
Nc1c(C(=O)N2CCCCC2)sc2nc3c(cc12)CCCC3,-151.0*
COc1cc2c(cc1NC(=O)c1ccccc1F)CCCC2,-270.3*
SMILES,aSyn 5UTR act
O=C(O)CCCN1C(=O)/C(=C\c2ccc(-c3nc4ccccc4s3)o2)SC1=S,-82.6*
S=C(Nc1ccccc1Cl)N1CCC(c2ccccc2)C1 (stereo not given),-119.8*
Nc1ccccc1C#Cc1ccccc1,-162.2*
COc1ccccc1NC(=O)c1ccc2c(c1)OCO2,-125.1*
COc1nc(N/N=C/c2ccc(-c3ccccc3[N+](=O)[O-])o2)nc(N2CCOCC2)n1,-105.1*
Cc1ccc(NCc2ccccc2O)cc1C,-116.5*
O=C(Nc1ccc2c(c1)OCCO2)c1ccc(Br)o1,-114.4*
CCOC(=O)c1sc(NC(=O)c2ccc(CC)s2)nc1C,-133.4*
N#C/C(=C\c1ccc(N2CCCC2)c([N+](=O)[O-])c1)c1nc2ccccc2[nH]1,-79.6*
